# PubChem BioAssay (NCATS)
# Where “and” joins values, the source holds several entries; their conditions need not be identical. Equal values may be shown once. Records with an inconclusive call do not appear. Some compounds were tested as several samples or in several runs, with calls that do not always agree. Calls of active or inactive are those of the source. Unless noted, calls come from the whole dose curve; as a rule, active = well fitted curve in either direction with a large enough effect (not every such curve was filed as active); inconclusive = small, poorly fitted or top-dose-only effect, or another doubt; inactive = flat fitted curve, though single readings scatter.
# Experiments:
# [1] = AP1 Signaling Pathway (AID 357); details: ME-180 AP-1-bla reporter, EGF-induced, beta-lactamase ratio, 5 h; series mostly up to 17.2 µM;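 note: ME-180 reporter cells stimulated with EGF at its EC50 level; % is set by controls: 0 for no effect and ±100 for the full control effect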
# How it was run: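 A ratiometric CCF4 readout (405 nm excitation; 460 and 530 nm emission) quantified AP-1-driven beta-lactamase in ME-180 cells after 5 h with compound and EC50 EGF; AC50 values were derived for activators and inhibitors.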
# [2] = target: Cytochrome P450 1A2 (Homo sapiens) (UniProt P05177); experiment: p450-cyp1a2 (AID 410; calls by dose curve; note: potency is the fitted concentration of half-maximal effect;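 for activity change, negative = inhibition: -100% = full effect of reference inhibitor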); details: recombinant CYP1A2, luciferin-ME demethylation, luminescence; series mostly up to 25.6 µM
# Chain of Cytochrome P450 1A2 (Homo sapiens) (P05177 whole entry, looked up): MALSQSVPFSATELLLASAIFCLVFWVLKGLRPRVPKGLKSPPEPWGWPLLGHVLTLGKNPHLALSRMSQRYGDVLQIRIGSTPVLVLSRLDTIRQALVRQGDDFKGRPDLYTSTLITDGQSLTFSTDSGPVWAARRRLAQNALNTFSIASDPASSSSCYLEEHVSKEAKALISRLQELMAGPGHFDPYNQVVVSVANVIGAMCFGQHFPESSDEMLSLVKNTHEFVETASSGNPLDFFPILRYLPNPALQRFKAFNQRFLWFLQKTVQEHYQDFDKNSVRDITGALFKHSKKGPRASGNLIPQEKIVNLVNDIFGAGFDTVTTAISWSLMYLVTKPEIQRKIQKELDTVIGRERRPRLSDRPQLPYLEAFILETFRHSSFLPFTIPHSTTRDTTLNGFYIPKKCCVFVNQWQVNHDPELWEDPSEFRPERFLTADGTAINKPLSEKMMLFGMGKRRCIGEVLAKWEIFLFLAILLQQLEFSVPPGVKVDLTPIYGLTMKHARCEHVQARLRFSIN
# How it was run: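 Human CYP1A2 (20nM) demethylated Luciferin-ME at its Km (100uM) in 100mM KPO4. After 10 min compound preincubation, NADPH regeneration ran the reaction 60 min at room temperature. Luciferin was read by luminescence, normalized to 57 uM furafylline.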
# [3] = Stat Signaling Pathway (AID 446); details: ME-180 SIE beta-lactamase reporter, IL-6 stimulated, 5 h; series mostly up to 17.2 µM;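 note: ME-180 cervical cancer cells given 40 pM IL-6 alongside compound; SIE-controlled beta-lactamase reporter measured as 460/530 nm FRET emission ratio; % is set by controls: 0 for no effect and ±100 for the full control effect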
# How it was run: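 ME-180 cells carrying a SIE-driven beta-lactamase reporter are stimulated with 40 pM IL-6 for 5 h at 37C in the presence of compound. The 460/530 nm FRET substrate ratio is read after 2.5 h at RT. Data are normalised to 300 pM IL-6 and to 125 nM JAK inhibitor controls.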
# [4] = NFAT Signaling Pathway (AID 444); details: Jurkat NFAT-bla M1, carbachol, beta-lactamase ratio, 5 h;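 note: carbachol stimulus at about its EC50 of 1 µM final; % is set by controls: 0 for no effect and ±100 for the full control effect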
# How it was run: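 Jurkat cells with NFAT-driven β-lactamase reporter and co-expressed M1 receptor, stimulated with carbachol (final 1 uM, ~EC50), compound titration, 5 h at 37 °C. CCF4 loaded 1 h at RT; 460/530 nm ratio gave %activity and AC50.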
# [5] = Cell Viability - Jurkat (AID 426;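 active = dose-dependent loss of cell ATP signal giving a full or clear fitted curve, ranked by lower potency value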; note: potency is the fitted concentration of half-maximal effect); details: qHTS
# How it was run: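 Jurkat (clone E6-1, human T-cell leukemia) cells, 5000/well in complete medium, were exposed to compound for 40 hr at 37 °C. Viability was read as intracellular ATP by CellTiter-Glo luminescence; AC50 came from Hill fits of concentration-response data.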
# [6] = Cell Viability - Hek293 (AID 427;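 active = compounds whose dose-response curve shows a full or clear partial loss of cell viability, called from curve shape rather than a numeric limit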;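 note: potency is the fitted concentration of half-maximal effect; cells exposed to compound for 40 hours at 37 °C before reading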); details: qHTS
# How it was run: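 HEK293 cells in complete medium were exposed to compound for 40 hr at 37 °C, then cellular ATP was read by CellTiter-Glo luminescence. Data were normalized to DMSO (basal) and 100 uM tamoxifen (100% inhibition), and AC50 came from Hill fits.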
# [7] = Cell Viability - HepG2 (AID 433; calls by dose curve;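 note: potency is the fitted concentration of half-maximal effect; potency for ATP loss meaning cytotoxicity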); details: qHTS
# How it was run: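 Cytotoxicity is scored as loss of intracellular ATP in HepG2 cells exposed to compounds for 40 h. Concentration-response curves, normalized to DMSO and 100 uM tamoxifen, give AC50 values.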
# [8] = Cell Viability - MRC5 (AID 434; calls by dose curve;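 note: potency is the fitted concentration of half-maximal effect; potency reflects cytotoxicity seen as loss of intracellular ATP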); details: MRC5 lung fibroblast viability, qHTS
# How it was run: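 MRC5 normal human lung fibroblasts, 1500 cells/well, exposed to compound for 40 hr at 37 C. Cellular ATP was read by CellTiter-Glo luminescence; data normalized to DMSO and 100 uM tamoxifen, with AC50 from Hill fits.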
# [9] = Cell Viability - SK-N-SH (AID 435; calls by dose curve;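 note: potency is the fitted concentration of half-maximal effect; compound exposure lasted 40 h at 37 °C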); details: SK-N-SH neuroblastoma cell viability qHTS
# How it was run: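 Cells seeded at 1500 per well and incubated 5 hr at 37 °C. Compound added, then 40 hr at 37 °C. CellTiter-Glo added, 20 min at room temperature, luminescence read.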
# [10] = Cell Viability - BJ (AID 421; calls by dose curve;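 note: potency is the fitted concentration of half-maximal effect; cells exposed to compound for 40 hours at 37 °C before readout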); details: BJ fibroblast viability, qHTS
# How it was run: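 Normal human BJ foreskin fibroblasts, 1500/well in complete medium, treated 40 hr at 37 °C. Cellular ATP by CellTiter-Glo luminescence; normalized to DMSO and 100 uM tamoxifen, AC50 from Hill fit.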
structure (smiles),measurement,setting,value
CN1[C@@H]2CC[C@H]1CC(OC(=O)c1cc(Cl)cc(Cl)c1)C2 (some centres undefined),outcome,[1],inactive
same,Potency,[2],inactive
same,outcome,[3],inactive
C[C@H](N)[C@H](O)c1ccc(O)c(O)c1,outcome,[1],inactive
same,Potency,[2],inactive
same,"activity change, negative = inhibition",[4]; at 17.2 µM (top of the series),-6.73% (inactive)
same,"activity change, negative = inhibition",[4]; at 38 µM (top of the series),1.06% (inactive)
same,outcome,[3],inactive
CCCCCCCCC(=O)NCc1ccc(O)c(OC)c1,outcome,[1],inactive
same,Potency,[2],12.6 µM (active)
same,"activity change, negative = inhibition",[4]; at 38 µM (top of the series),6.44% (inactive)
same,outcome,[3],inactive
CN(C)C(=S)SSC(=S)N(C)C,Potency,[5],12.5 µM (active)
same,Potency,[6],14.5 µM (active)
same,Potency,[7],66.9 µM (active)
same,Potency,[8],13.2 µM (active)
same,Potency,[9],8.36 µM (active)
Clc1ccc(CSC(Cn2ccnc2)c2ccc(Cl)cc2Cl)cc1 (centres undefined),outcome,[1],inactive
c1ccc2nc(N3CCNCC3)ccc2c1,outcome,[1],inactive
same,Potency,[2],1.58 µM (active) and 1.26 µM (active) and 251 nM (active)
same,"activity change, negative = inhibition",[4]; at 17.2 µM (top of the series),-7.47% (inactive)
same,"activity change, negative = inhibition",[4]; at 38 µM (top of the series),-5.87% (inactive)
same,outcome,[3],inactive
C[C@@H]1C[C@@H]([C@H](O)CC2CC(=O)NC(=O)C2)C(=O)[C@@H](C)C1,Potency,[10],> 92 µM (inactive)
same,Potency,[5],301 nM (active) and 142 nM (active)
same,Potency,[6],129 nM (active) and 167 nM (active)
same,Potency,[7],> 92 µM (inactive)
same,Potency,[8],> 92 µM (inactive)
same,Potency,[9],> 92 µM (inactive)
COc1ccc(CN2CCNCC2)c(OC)c1OC,outcome,[1],inactive
same,"activity change, negative = inhibition",[4]; at 17.2 µM (top of the series),-8.2% (inactive)
same,outcome,[3],inactive
COc1ccc(C(=O)N2CCCC2=O)cc1,outcome,[1],inactive
same,"activity change, negative = inhibition",[4]; at 17.2 µM (top of the series),-27.3% (inactive)
same,"activity change, negative = inhibition",[4]; at 38 µM (top of the series),11.8% (inactive)
same,outcome,[3],inactive
CC[n+]1c(-c2ccccc2)c2cc(N)ccc2c2ccc(N)cc21,Potency,[5],26.8 µM (active)
same,Potency,[8],> 92 µM (inactive)
same,Potency,[9],> 92 µM (inactive)
OC(c1ccccc1)(c1ccccc1)C1CCNCC1,outcome,[1],inactive
same,Potency,[2],inactive
same,outcome,[3],inactive
O=C(CCCN1CCC(n2c(=O)[nH]c3ccccc32)CC1)c1ccc(F)cc1,outcome,[1],inactive
same,Potency,[2],inactive
same,outcome,[3],inactive
CCCCCCCCCCCC[N+](C)(C)CCOc1ccccc1,Potency,[10],13.7 µM (active)
same,Potency,[5],25.2 µM (active)
same,Potency,[6],29.6 µM (active)
same,Potency,[7],58.8 µM (active)
same,Potency,[8],14.5 µM (active)
same,Potency,[9],24.5 µM (active)
NC(=O)CN1CCCC1=O,outcome,[1],inactive
same,Potency,[2],inactive
same,"activity change, negative = inhibition",[4]; at 17.2 µM (top of the series),-0.917% (inactive)
same,"activity change, negative = inhibition",[4]; at 38 µM (top of the series),1.7% (inactive)
same,outcome,[3],inactive
CNC(=O)Oc1cccc2ccccc12,Potency,[10],> 92 µM (inactive)
same,Potency,[6],> 92 µM (inactive)
same,Potency,[7],> 92 µM (inactive)
same,Potency,[8],> 92 µM (inactive)
same,Potency,[9],> 92 µM (inactive)
COC(=O)C1=CCCN(C)C1,outcome,[1],inactive
same,Potency,[2],inactive
same,outcome,[3],inactive
CCC(=O)O[C@H]1CC[C@H]2[C@@H]3CCC4=CC(=O)CC[C@]4(C)[C@H]3CC[C@]12C,outcome,[1],inactive
same,Potency,[2],inactive
same,outcome,[3],inactive
O=C(CCl)c1ccc(Cl)cc1Cl,Potency,[10],47.1 µM (active)
same,Potency,[5],0.345 µM (active)
same,Potency,[7],47.9 µM (active)
same,Potency,[9],9.56 µM (active)
CC(C)[N+](C)(CCC(C(N)=O)(c1ccccc1)c1ccccc1)C(C)C,outcome,[1],inactive
same,Potency,[2],inactive
same,outcome,[3],inactive
Oc1c(Br)cc(Br)cc1Br,Potency,[10],> 92 µM (inactive)
same,Potency,[6],> 92 µM (inactive)
same,Potency,[7],> 92 µM (inactive)
same,Potency,[8],> 92 µM (inactive)
same,Potency,[9],> 92 µM (inactive)
Oc1ccc2[nH]cc(CCCCN3CC=C(c4ccccc4)CC3)c2c1,Potency,[2],31.6 µM (active)
COP(=O)(OC)C(O)C(Cl)(Cl)Cl (centres undefined),outcome,[1],inactive
same,outcome,[3],inactive
COP(=O)(OC)OC=C(Cl)Cl,Potency,[10],> 92 µM (inactive)
same,Potency,[5],> 92 µM (inactive)
same,Potency,[6],> 92 µM (inactive)
same,Potency,[7],> 92 µM (inactive)
same,Potency,[8],30.9 µM (active) and > 92 µM (inactive)
same,Potency,[9],> 92 µM (inactive)
C[N+]1(C)[C@@H]2CC[C@H]1CC(OC(=O)C(CO)c1ccccc1)C2 (some centres undefined),outcome,[1],inactive
same,"activity change, negative = inhibition",[4]; at 17.2 µM (top of the series),-95.4% (active) and -94.2% (active)
same,outcome,[3],inactive
O=C(O)c1nn(Cc2ccc(Cl)cc2Cl)c2ccccc12,outcome,[1],inactive
same,Potency,[2],inactive
same,"activity change, negative = inhibition",[4]; at 38 µM (top of the series),-9.69% (inactive)
